Test results from PubChem BioAssay AID492948 (National Center for Advancing Translational Sciences (NCATS), 2010).
Results filed as inconclusive are left out. Activity calls are given as the source filed them. The call rests on the fitted dose curve; in most records, active means well fitted activation curve with a large enough effect; inconclusive means small, poorly fitted or top-dose-only effect; inactive means no such curve, though single readings can be large or run the other way.

Experiment: qHTS Assay for Agonists of the Relaxin Receptor RXFP1: V1B Hit Validation;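 further: counter-screen in HEK293 cells expressing V1B rather than RXFP1 for selectivity; nearly all actives have a fitted effect of over 65% in size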;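 on activation: cAMP accumulation with PDE4 inhibitor Ro 20-1724 present during compound exposure; 0% = buffer alone basal and 100% = 29 nM porcine relaxin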
Details: HEK293 V1B cells, cAMP TR-FRET, 30 min; series mostly up to 115 µM; activation: at the top concentration
Description: NIH Chemical Genomics Center [NCGC]
NIH Molecular Libraries Probe Production Centers Network [MLPCN]
Assay Submitter (PI): Alexander Agoulnik
The relaxin hormone is involved in the variety of biological functions in normal tissues and diseases. The role of relaxin is well-established in female reproduction and parturition, mammary gland and endometrial development, maintenance of myometrial quiescence during pregnancy. Relaxin signaling through its G protein-coupled receptor (GPCR) RXFP1 results in ECM remodeling through regulation of collagen deposition, cell invasiveness, proliferation and overall tissue homeostasis. […] Recombinant human relaxin (rhRlx) is currently being tested in clinical trials as a protective agent in congestive heart failure, in treating severe preeclampsia, and as an anti-fibrotic agent in systemic sclerosis.
Upon relaxin binding RXFP1 activation leads to the activation of adenylate cyclase (AC) via Gs. cAMP will activate PKA, which phosphorylates many signaling proteins. Thus, detection of cAMP increase is an easy and reliable indication of relaxin receptor activation. To screen for agonists of the relaxin receptor, a HEK293T cell line stably transfected with RXFP1 was used. RXFP1 activation was assayed by changes in cAMP levels as detected with a time-resolved fluorescence energy transfer (TR-FRET) cAMP detection kit.
This assay measures activation of a cell expressing […], another GPCR targeted by relaxin, to determine the selectivity of compounds for RXFP1.
NCGC Assay Protocol Summary:
This is a cell-based assay for cAMP second messenger response to screen for agonists of the RXFP2 receptor. The assay was conducted in the presence of a PDE4 inhibitor (Ro 20174). The cells were lysed and the cAMP levels were measured with a TR-FRET cAMP kit. Presence of cAMP in the cell lysate disrupts binding between the cryptate-labeled anti-cAMP and d2-labeled cAMP pair, leading to a decrease in the TR-FRET signal. Data were normalized to the controls for basal activity (buffer only) and 100% activity (29 nM porcine relaxin). The EC50 values were determined from concentration-response data modeled with the standard Hill equation
1536-well assay protocol for the HEK293 V1B cAMP assay:
(1) Add 3 ul HEK293 RXFP2 cell culture. 2000 cells/well in DMEM/F12, 10% FBS, 1x Pen/Strep (dispensed offline with MultiDrop Combi).
(3) Add 23 nl compounds in DMSO solution. Final concentration was 0.5 - 58 uM.
(4) Incubate 30 min at 37C, 5% CO2.
(5) Add 1 ul cAMP-d2 in lysis buffer (HTRF cAMP HiRange kit, CisBio).
(6) Add 1 ul anti-cAMP antibody-cryptate in lysis buffer (HTRF cAMP HiRange kit, CisBio).
(7) Incubate 30 min at room temperature.
(6) Detect the assay plate in a ViewLux plate reader (PerkinElmer) with Ex=320 nm, Em1=615 nm and Em2=665 nm.
Keywords: relaxin, RXFP1, RXFP2, G-protein coupled receptor, cAMP, agonist, high throughput screening, MLSMR, MLSCN, NIH Roadmap, qHTS and NCGC
Potency means the concentration at half of the fitted maximal effect.

Potency, active:
Brc1ccc(-c2nn3c(-c4ccco4)nnc3s2)o1 13.8 µM
CC1(C)Cc2nc3sc4c(SCC(=O)NC(c5ccccc5)c5ccccc5)ncnc4c3cc2CO1 3.46 µM
CC1(C)O[C@@H]2[C@H](O1)[C@@H](COS(=O)(=O)O)O[C@H]2n1cnc2c(N)ncnc21 3.88 µM
COC(=O)Cn1cnc2c(C#N)c3n(c2c1=O)CCCCC3 13.8 µM
COC(=O)c1cc(CN2C(=O)c3ccccc3C2=O)c(O)c([N+](=O)[O-])c1 30.9 µM
Cc1cc(Br)c2nc3c(c(C(=O)O)c2c1)CCCCC3 1.54 µM
Cc1noc(NS(=O)(=O)c2ccc(N3Cc4ccccc4C3=O)cc2)c1C 11.9 µM
O=[N+]([O-])c1cc2c(c(CSc3nnc4ccccn34)c1)OCOC2 12.3 µM
CC1CCN(S(=O)(=O)c2ccc3nc(N4CCN(c5ccccc5)CC4)ccc3c2)CC1 13.8 µM
O=C(COc1ncnc2scc(-c3ccccc3)c12)NCCN1C(=O)CSC1=O 19.4 µM
CN(C)S(=O)(=O)c1cccc(COc2ncnc3c(Cl)cc(Cl)cc23)c1 27.5 µM
CCC(Sc1ccc2nnc(-c3cccnc3)n2n1)C(=O)OC (stereo not given) 19.4 µM
CCCC(=O)Nc1ncnc2c1ncn2[C@@H]1O[C@@H]2OP(=O)(O)OC[C@H]2[C@H]1OC(=O)CCC 0.868 µM
CCOP1(=O)OCC2OC(n3cnc4c(N)ncnc43)C(O)C2O1 (stereo not given) 12.3 µM
CCN(CC)c1ccc(S(=O)(=O)N2CCOCC2)cc1NC(=O)CSc1nncn1C 12.3 µM
Cn1c2ccccc2c2nnc(SCC(=O)Nc3cccc(C(=O)O)c3)nc21 21.9 µM
CCOC(=O)c1sc(NC(=O)CCc2ccc(OC)cc2)nc1C 15.4 µM
CCC(Sc1ccc2nnc(-c3cccnc3)n2n1)C(=O)O (stereo not given) 17.3 µM
COc1ccc(NC(=O)CCCc2nnc3n(C)c(=O)c4sccc4n23)cc1 43.6 µM
Cc1cccn2c(=O)c(/C=C3\SC(=S)NC3=O)c(NCCCN3CCOCC3)nc12 4.35 µM
CC(=O)c1sc(NC(=O)C(C)C)nc1C 17.3 µM
CC1(C)Cc2c(sc3c2c2ncnn2c2nnc(SCC(=O)NCc4ccco4)n32)CO1 6.91 µM
O=c1oc2cc(O)c(Cl)cc2c2ccccc12 6.9 µM

activation, inactive:
Cc1ccc(-c2ccc3nnc(SCC(=O)NCC4CCCO4)n3n2)cc1 (stereo not given) -24.2%
COC(=O)c1c(N2C(=O)CC(Sc3ncccc3C(=O)O)C2=O)sc(C)c1C (stereo not given) -11.8%
O=C(Nc1ccccc1C(=O)N1CCN(c2ccccc2)CC1)c1ccco1 -5.2% [at 127 µM]
CC(C)C(=O)Nc1ccc(Nc2ccccc2)cc1 -2.7%
CCC(=O)Nc1ccc(-n2nnnc2SCC(=O)NNC(=O)c2ccco2)cc1 1.43%
CCNc1nc(NCC)nc(N(C)/N=C/c2ccco2)n1 2.96%
CCOC(=O)CNC(=O)CSc1ccc2nnc(-c3cccnc3)n2n1 -30.5%
c1ccc(-c2nnc(-c3ccccn3)c(-c3ccccn3)n2)nc1 -1.59%
CCN(CC)C(=O)c1cc(Cl)ccc1NC(=O)c1ccco1 2.42% [at 127 µM]
O=C(O)CCNc1ccc(NCCC(=O)O)c2c1C(=O)c1ccccc1C2=O 1.09%
O=C(Nc1ccccc1C(=O)NCCN1CCOCC1)c1ccco1 3.24% [at 127 µM]
CN(C)c1ccc(C(=S)N2CCN(S(=O)(=O)c3ccccc3)CC2)cc1 4.97%
Cn1c(N)c(C(=O)CSc2nnc(NC3CCCCC3)s2)c(=O)n(C)c1=O -26.8%
Cc1ccc(C(=O)Nc2ccccc2C(N)=O)o1 4.86% [at 127 µM]
Cc1ccc(CN(C)C(=O)c2ccc3c(c2)NC(=O)CS3)o1 -30.6%
CC(NC(=O)c1ccccc1NC(=O)c1ccco1)C(=O)O (stereo not given) 2.15% [at 127 µM]
O=C(Nc1ccccc1C(=O)NCCc1ccc(O)cc1)c1ccco1 3.88% [at 127 µM]
